Each structure is given as a SMILES string. “And” between values parts separate entries of the source, which are not always exact repeats. Equal entries are not always repeated. Results filed as inconclusive are left out. Where a structure was tested more than once in an assay, its records may differ in their call. The source made the active and inactive calls. Unless noted, the call rests on the fitted dose curve.

The nature of test [1]: qHTS assay to identify small molecule agonists of the sonic hedgehog signaling (Shh) pathway (AID 1259368).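 Further: NIH/3T3-derived 3T3Gli1-Luc cells carrying a stable Gli1-driven firefly luciferase reporter; series mostly up to about 92 µM; nearly all actives have a fitted effect of over 15% in size.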 The method in brief:
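NIH/3T3-derived 3T3Gli1-Luc cells with stably integrated Gli1-driven firefly luciferase, 2,000 cells/well, compounds added after 4 hr. Incubated 24 hr at 37C, 5% CO2; luminescence read after 30 min with luciferase reagent at room temperature.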
A general note: In qHTS, concentration-response curves come from the screen itself.

Test [2] in a line: qHTS assay to identify small molecule antagonists of the sonic hedgehog signaling (Shh) pathway (AID 1259369). Further: nearly all actives have a fitted effect of over 45% in size. Further: potency means the concentration at half of the fitted maximal effect. In outline: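 NIH/3T3-derived Gli1-Luc reporter cells plated 4 h, dosed with compound, then stimulated with conditioned medium for 24 h at 37 C. Firefly luciferase luminescence read after 30 min with detection reagent at room temperature.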
For test [3], the target named is Estrogen receptor beta (Homo sapiens) (UniProt Q92731). The test can be described thus: qHTS assay to identify small molecule agonists of the estrogen receptor beta (ER-beta) signaling pathway (AID 1259377; active means well fitted activation curve with a large enough effect in the signal ratio in the repeat runs, not every such curve was filed as active; the % refers to the signal ratio). The method in brief:
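A UAS-controlled beta-lactamase reporter in ER-beta-UAS-bla HEK293T cells reports receptor activation. Compounds act for 16 hr at 37C in 2% charcoal-stripped serum, and a FRET substrate is read by fluorescence after 2 hours.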

Test [4] shares this target. The test can be described thus: qHTS assay to identify small molecule antagonists of the estrogen receptor beta (ER-beta) signaling pathway (AID 1259378; active means well fitted inhibition curve with a large enough effect in the signal ratio in the repeat runs, not every such curve was filed as active; the % refers to the signal ratio; further: potency means the concentration at half of the fitted maximal effect). The method in brief: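 ER-beta-UAS-bla HEK293T (GripTite) cells in 2% charcoal-stripped FBS medium were preincubated 6 hr at 37C, dosed with compound, then stimulated with 1 nM E2 (final) for 16 hr; beta-lactamase reporter read by B/G FRET fluorescence after 2 hr substrate loading.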

The nature of test [5]: qHTS assay to identify small molecule agonists of the androgen receptor (AR) signaling pathway in the presence of an antagonist - cell viability counter screen (AID 1259379; active means well fitted curve in the direction sought with a large enough effect in the repeat runs; an effect the other way counts as inactive or inconclusive; further: nearly all actives have a fitted effect of over 25% in size; further: potency means the concentration at half of the fitted maximal effect). In outline:
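MDA-kb2 cells (MMTV-luciferase, AR/GR), 3,000/well, 5 h attachment, then 3.0 µM nilutamide (final) and compounds at 15 concentrations. Viability by CellTiter-Fluor fluorescence after 16 h at 37 °C, 0% CO2, in the reporter wells.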

A short description of test [6]: qHTS assay to identify small molecule agonists of the estrogen receptor beta (ER-beta) signaling pathway - cell viability counter screen (AID 1259380; active means well fitted curve in the direction sought with a large enough effect in the repeat runs; an effect the other way counts as inactive or inconclusive; further: nearly all actives have a fitted effect of over 30% in size; further: potency means the concentration at half of the fitted maximal effect). The method in brief:
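ER-beta-UAS-bla HEK293T cells in medium with 2% charcoal-stripped FBS, pre-incubated 6 hr, then treated 16 hr at 37C. Cytotoxicity read in the same wells by CellTiter-Glo luminescence after 30 min at room temperature.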

Test [7] in a line: qHTS assay to identify small molecule antagonists of the estrogen receptor beta (ER-beta) signaling pathway - cell viability counter screen (AID 1259382; active means well fitted curve in the direction sought with a large enough effect in the repeat runs; an effect the other way counts as inactive or inconclusive; further: nearly all actives have a fitted effect of over 55% in size; further: potency means the concentration at half of the fitted maximal effect). In outline:
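ER-beta-UAS-bla HEK293T cells in 2% charcoal-stripped FBS medium, treated with compound plus 1 nM 17-beta-estradiol for 16 h at 37C. Viability read by CellTiter-Glo luminescence after 30 min at room temperature in the same wells.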

Test [8] is described as follows: qHTS assay to identify small molecule agonists or antagonists of the thyroid stimulating hormone receptor (TSHR) signaling pathway - wild type cell line counter screen (AID 1259384). The method in brief: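 Wild-type HEK293 cells were plated 18 h at 37 C/5% CO2, pin-dosed with compound plus Ro20-1724 medium, held 30 min at room temperature, then given cAMP-d2 and anti-cAMP-cryptate; fluorescence was read after 1 h. Fifteen concentrations, triplicate.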

The target in test [9] is Estrogen receptor (Homo sapiens) (UniProt P03372). As to the kind of experiment: qHTS assay to identify small molecule agonists of the estrogen receptor alpha (ER-alpha) signaling pathway in the presence of an antagonist (AID 1259383). Further: nearly all actives have a fitted effect of over 15% in size. Further: potency means the concentration at half of the fitted maximal effect. On activation: top concentration of the series differs between compounds. The method in brief:
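VM7Luc4E2 cells express endogenous full-length ER-alpha with an ERE-luciferase reporter and were hormone-deprived for 5 days. Compounds at 15 concentrations were added with 10.0nM ICI-182,780 for 22hr at 37C. Luminescence was read with ONE-Glo.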

For test [10], the target named is Androgen receptor (Homo sapiens) (UniProt P10275). The test can be described thus: qHTS assay to identify small molecule agonists of the androgen receptor (AR) signaling pathway in the presence of an antagonist (AID 1259381). Further: nearly all actives have a fitted effect of over 15% in size. Further: potency means the concentration at half of the fitted maximal effect. The method in brief: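 MDA-kb2 cells carrying MMTV-luciferase (AR/GR responsive), 3,000 cells/well, co-treated with 3.0 uM nilutamide final. Compounds at 15 concentrations, 16 hr at 37C without CO2. Luciferase luminescence read after 30 min with ONE-Glo.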
Androgen receptor (Homo sapiens), sequence (P10275 whole entry, looked up): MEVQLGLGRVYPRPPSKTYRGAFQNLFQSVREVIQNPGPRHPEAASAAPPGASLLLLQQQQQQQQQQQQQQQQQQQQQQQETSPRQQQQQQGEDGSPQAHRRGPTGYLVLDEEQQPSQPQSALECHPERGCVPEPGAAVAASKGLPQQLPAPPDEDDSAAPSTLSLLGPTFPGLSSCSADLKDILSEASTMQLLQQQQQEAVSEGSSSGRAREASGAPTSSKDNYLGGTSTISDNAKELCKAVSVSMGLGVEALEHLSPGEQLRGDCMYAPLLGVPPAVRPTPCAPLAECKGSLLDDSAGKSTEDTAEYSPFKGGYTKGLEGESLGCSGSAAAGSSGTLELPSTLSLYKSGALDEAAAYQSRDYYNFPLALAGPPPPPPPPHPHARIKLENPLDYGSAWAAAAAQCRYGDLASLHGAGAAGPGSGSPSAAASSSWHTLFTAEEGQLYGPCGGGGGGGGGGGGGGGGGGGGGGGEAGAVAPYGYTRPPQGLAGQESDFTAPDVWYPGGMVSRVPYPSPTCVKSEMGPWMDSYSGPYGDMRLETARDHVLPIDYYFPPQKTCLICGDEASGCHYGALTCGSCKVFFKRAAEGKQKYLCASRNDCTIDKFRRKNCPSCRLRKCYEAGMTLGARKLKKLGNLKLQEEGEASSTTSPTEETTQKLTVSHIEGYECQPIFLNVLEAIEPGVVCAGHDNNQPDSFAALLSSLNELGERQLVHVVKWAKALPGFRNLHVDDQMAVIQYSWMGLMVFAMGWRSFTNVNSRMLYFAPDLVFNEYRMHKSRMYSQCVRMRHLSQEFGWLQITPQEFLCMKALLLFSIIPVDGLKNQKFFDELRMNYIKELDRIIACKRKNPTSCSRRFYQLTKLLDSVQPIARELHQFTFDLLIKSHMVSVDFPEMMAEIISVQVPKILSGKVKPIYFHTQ

Estrogen receptor beta (Homo sapiens), sequence (Q92731 whole entry, looked up): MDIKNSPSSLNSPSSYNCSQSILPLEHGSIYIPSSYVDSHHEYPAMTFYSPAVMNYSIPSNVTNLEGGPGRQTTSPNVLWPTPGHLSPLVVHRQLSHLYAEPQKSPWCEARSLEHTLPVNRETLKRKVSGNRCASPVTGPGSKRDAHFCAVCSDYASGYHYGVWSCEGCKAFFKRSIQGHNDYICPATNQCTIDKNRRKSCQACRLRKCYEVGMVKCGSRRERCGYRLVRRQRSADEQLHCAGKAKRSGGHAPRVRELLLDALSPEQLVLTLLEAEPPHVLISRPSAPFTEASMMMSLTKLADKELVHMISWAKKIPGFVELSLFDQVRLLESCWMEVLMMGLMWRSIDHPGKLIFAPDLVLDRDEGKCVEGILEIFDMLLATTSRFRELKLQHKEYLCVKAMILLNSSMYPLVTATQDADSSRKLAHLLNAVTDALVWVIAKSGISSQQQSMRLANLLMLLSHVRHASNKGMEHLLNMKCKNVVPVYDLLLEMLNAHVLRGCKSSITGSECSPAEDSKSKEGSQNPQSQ
Estrogen receptor (Homo sapiens), sequence (P03372 whole entry, looked up): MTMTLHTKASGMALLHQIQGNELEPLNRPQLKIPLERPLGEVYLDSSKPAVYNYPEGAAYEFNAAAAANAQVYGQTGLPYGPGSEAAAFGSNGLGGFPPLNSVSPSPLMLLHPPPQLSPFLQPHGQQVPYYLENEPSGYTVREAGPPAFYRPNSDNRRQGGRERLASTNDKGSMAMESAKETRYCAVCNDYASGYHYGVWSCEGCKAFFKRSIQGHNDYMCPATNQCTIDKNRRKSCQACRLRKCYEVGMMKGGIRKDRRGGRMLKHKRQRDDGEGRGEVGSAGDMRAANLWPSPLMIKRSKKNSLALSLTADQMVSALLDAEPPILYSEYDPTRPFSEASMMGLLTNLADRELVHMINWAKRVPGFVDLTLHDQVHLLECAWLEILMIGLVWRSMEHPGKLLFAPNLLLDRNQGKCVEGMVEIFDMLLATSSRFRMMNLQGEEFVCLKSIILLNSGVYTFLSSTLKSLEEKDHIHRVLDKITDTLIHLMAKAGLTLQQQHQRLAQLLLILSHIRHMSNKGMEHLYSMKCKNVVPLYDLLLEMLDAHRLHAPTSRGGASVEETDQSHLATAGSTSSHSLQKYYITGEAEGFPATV

Turning to `CCCCN(CC)c1c([N+](=O)[O-])cc(C(F)(F)F)cc1[N+](=O)[O-]`, the Potency entry in [1], in [2], in test [3], in test [4], in [5] and in test [6] was “inactive” throughout. Also, in test [7], the Potency result is “inactive”. Also, in test [8], the result was inactive.

For the compound `NNC(N)=S`, the Potency result in test [1], in test [3], in test [5] and in [9] was “inactive” each time. Also, the Potency in [2] was 8.97 µM (active) and 12.2 µM (active); in test [4], 11.3 µM (active) and 30.6 µM (active); in test [6], 31.8 µM (active); in test [7] it was 12.7 µM (active). The result in [8] was inactive.

Consider `Oc1cc(Cl)c(Cl)cc1Cl`, for which the Potency entry in test [1], in [2], in [3], in test [4] and in test [7] was “inactive” each time. Moreover, the compound was classed as inactive in test [8].

Regarding `CCCCN(CCCC)N=O`, the Potency entry in test [1], in test [2], in test [3], in [5], in test [6] and in test [7] was “inactive” in each case. Besides, in [9], the Potency result is “inactive”. Further, the compound was called inactive in test [8].

As to `Nc1cccnc1`, the Potency entry in test [1], in test [2], in test [3], in test [4], in test [5] and in [6] was “inactive” each time. Besides, the Potency result in test [7] and in test [9] was “inactive” each time. Besides, the outcome in test [8] was inactive.

As for `CC1(C)C(C=C(Cl)Cl)C1C(=O)OC(C#N)c1cccc(Oc2ccccc2)c1` (stereo not drawn), the Potency entry in [1], in test [2], in [3], in test [4], in test [5] and in [7] was “inactive” each time. Also, in [9], the Potency entry was “inactive”. Further, the outcome in test [8] was inactive.

With `O=C1C=CC(=O)C=C1`, the Potency result in [1], in test [2], in [3], in [4], in [5] and in test [6] was “inactive” throughout. Also, the Potency entry in [7] is “inactive”. The compound was called inactive in [8].

`c1ccc(P(c2ccccc2)c2ccccc2)cc1`: the Potency entry in test [1], in test [3], in test [4], in test [5], in test [6] and in test [7] was “inactive” throughout. Also, the Potency entry in test [9] was “inactive”. Besides, the Potency entry in [2] was “inactive and 17.2 µM (active)”. Further, the result in [8] was inactive.

Consider `CCC(C)c1ccc(O)cc1` (stereo not drawn), for which the Potency result in [1], in test [2], in [3], in [4], in [6] and in [7] was “inactive” in each case.

Regarding `CN(C)c1ccc(C(=O)c2ccc(N(C)C)cc2)cc1`, the Potency result in test [1], in test [3], in test [4] and in test [7] was “inactive” in each case. For the same compound, the Potency entry in test [2] was “inactive and 24.3 µM (active)”. Moreover, in [8], the result was inactive.

As to `c1nc[nH]n1`, the Potency result in test [1], in [2], in test [3], in test [4], in test [7] and in test [9] was “inactive” in each case. Moreover, in [8], the outcome was inactive.

Consider `C=CC(=O)OCCO`, for which the Potency result in [1], in [3], in test [4], in test [5] and in test [7] was “inactive” in each case. Besides, the Potency in test [2] was 24.7 µM (active) and 27.3 µM (active). Moreover, the outcome in [8] was inactive.

As to `CCC(CC)Nc1c([N+](=O)[O-])cc(C)c(C)c1[N+](=O)[O-]`, the Potency result in test [1], in test [2], in test [3], in test [5] and in test [7] was “inactive” in each case. In [6], the Potency is 61.1 µM (active). In test [8], the compound was classed as inactive.

For `N[C@@H](Cc1ccc(N(CCCl)CCCl)cc1)C(=O)O`, the Potency result in [1], in test [2], in test [3], in test [4], in [5] and in [7] was “inactive” throughout. In addition, in [8], the compound was called inactive.

`CCC(=O)O[C@H]1CC[C@H]2[C@@H]3CCC4=CC(=O)CC[C@]4(C)[C@H]3CC[C@]12C`: the Potency result in test [1] and in test [5] was “inactive” throughout. Further, the Potency was 30.6 µM (active) and 18.8 µM (active) in [2]; 48.6 nM (active) and 47.3 nM (active) in [10]; 61.1 µM (active) and inactive in test [7]; 7.7 µM (active) and 9.44 µM (active) in test [9]. The outcome in test [8] was inactive.

Regarding `C#CCOS(=O)OC1CCCCC1Oc1ccc(C(C)(C)C)cc1` (stereo not drawn), the Potency was 687 nM (active) and 2.17 µM (active) in test [2]; 5.45 µM (active) and 4.86 µM (active) in test [4]; 5.45 µM (active) in [5]; 27.3 µM (active) in test [6]. In addition, the Potency entry in test [3], in test [7] and in test [9] was “inactive” throughout. Also, in test [8], the compound was classed as inactive.

As to `Cc1ccc2c(c1N)C(=O)c1ccccc1C2=O`, the Potency entry in test [1], in test [2], in test [4] and in test [7] was “inactive” each time. For the same compound, the Potency in [9] was 6.04 µM (active) and inactive. Besides, the compound was classed as inactive in test [8].

As for `CCN(N=O)C(N)=O`, the Potency entry in test [2], in test [3], in [4], in test [5], in [6] and in [7] was “inactive” each time. In [9], the Potency result is “inactive”. For the same compound, in test [8], the call was inactive.

For the compound `CC(C)(c1cc(Cl)c(O)c(Cl)c1)c1cc(Cl)c(O)c(Cl)c1`, the Potency entry in test [1], in test [5], in [6] and in test [7] was “inactive” in each case. Besides, the Potency in test [2] is 30.6 µM (active) and 34.4 µM (active). Further, the call in test [8] was inactive.

Regarding `CCN(CC)C(=O)SCc1ccc(Cl)cc1`, the Potency entry in test [1], in test [2], in test [5], in [7] and in test [9] was “inactive” in each case. Also, the result in [8] was inactive.

`CCCCOCCOP(=O)(OCCOCCCC)OCCOCCCC`: the Potency result in test [1], in test [3], in test [4], in test [5] and in [9] was “inactive” each time. Further, the Potency in test [6] is 24.4 µM (active). Also, the outcome in test [8] was inactive.

With `Cc1c(COC(=O)[C@@H]2[C@H](/C=C(\Cl)C(F)(F)F)C2(C)C)cccc1-c1ccccc1`, the Potency entry in [2], in test [3], in test [4], in [5], in test [6] and in test [7] was “inactive” in each case. The Potency result in [9] was “inactive”. The compound was called inactive in [8].

With `CC(C)Oc1cc(-n2nc(C(C)(C)C)oc2=O)c(Cl)cc1Cl`, the Potency entry in [1], in test [2], in test [3], in test [5], in test [10] and in test [7] was “inactive” each time. In addition, in test [9], the Potency entry was “inactive”. Also, the compound was classed as inactive in test [8].

Turning to `C=CCc1ccc2c(c1)OCO2`, the Potency entry in [1], in test [2], in [5], in test [6] and in test [7] was “inactive” in each case. Moreover, the outcome in [8] was inactive.

`O=Cc1ccco1`: the Potency result in test [1], in test [2], in [5], in test [6] and in [7] was “inactive” throughout. For the same compound, the compound was classed as inactive in test [8].

As for `COc1ccc(C=O)cc1`, the Potency entry in test [1], in test [2], in test [5], in test [6], in test [7] and in [9] was “inactive” in each case. In addition, the outcome in [8] was inactive.
